The campaign covered roughly 5,500 compounds. About 2,000 (36%) were called active. Roughly 18% stayed inconclusive and do not appear here. Rule as the data show it: active = normalized growth mostly below about 0.91 (no sharp cut-off); inconclusive = no clear call, values can overlap the other calls; inactive = mostly above about 0.92. The list shows a part of the results.
Test: chemical genetic growth profiling, strain panel (AID 1159580);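 also: tested at 20 µM; growth read once vehicle control cultures reached saturation at 30 °C; 1 = growth at the plate median or of vehicle wells; lower values mean less growth of the strain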
Conditions: growth OD

Measured: normalized growth

CCCN(CCC)S(=O)(=O)c1ccc(C(=O)O)cc1
inactive: S. cerevisiae deletion strains, locus YJR075W, strain HOC1, hits give low values 1 | S. cerevisiae deletion strains, locus YKL009W, strain mrt4, hits give low values 0.998 | S. cerevisiae deletion strains, locus YKL068W, hits give low values 0.998 | S. cerevisiae deletion strains, locus YKL085W, strain MDH1 (second series), hits give low values 1 | S. cerevisiae deletion strains, locus YKL085W, strain MDH1, hits give low values 1 | S. cerevisiae deletion strains, locus YKL160W, strain elf1, hits give low values 0.971 | S. cerevisiae deletion strains, locus YKL190W, strain CNB1, hits give low values 0.983 | S. cerevisiae deletion strains, locus YKR001C, strain vps1, hits give low values 1.02 | S. cerevisiae deletion strains, locus YKR026C, strain gcn3, hits give low values 0.988 | S. cerevisiae deletion strains, locus YKR091W, strain srl3, hits give low values 0.993 | S. cerevisiae deletion strains, locus YLL001W, strain dnm1, hits give low values 0.952 | S. cerevisiae deletion strains, locus YLL026W, hits give low values 0.984 | S. cerevisiae deletion strains, locus YLL041C, strain sdh2, hits give low values 0.992 | S. cerevisiae deletion strains, locus YLR027C, strain aat2, hits give low values 0.973 | S. cerevisiae deletion strains, locus YLR039C, strain RIC1, hits give low values 1.02 | S. cerevisiae deletion strains, locus YLR058C, strain SHM2, hits give low values 1 | S. cerevisiae deletion strains, locus YLR102C, strain apc9, hits give low values 1 | S. cerevisiae deletion strains, locus YLR113W, strain HOG1, hits give low values 0.976 | S. cerevisiae deletion strains, locus YLR221C, strain rsa3, hits give low values 0.995 | S. cerevisiae deletion strains, locus YLR258W, strain gsy2, hits give low values 0.992 | S. cerevisiae deletion strains, locus YLR262C, strain YPT6 (second series), hits give low values 0.971 | S. cerevisiae deletion strains, locus YLR262C, strain YPT6, hits give low values 1.01 | S. cerevisiae deletion strains, locus YLR268W, strain sec22, hits give low values 1.03 | S. cerevisiae deletion strains, locus YLR320W, strain mms22, hits give low values 0.99 | S. cerevisiae deletion strains, locus YLR330W, strain CHS5, hits give low values 0.994 | S. cerevisiae deletion strains, locus YLR342W, strain FKS1 (second series), hits give low values 0.984 | S. cerevisiae deletion strains, locus YLR342W, strain FKS1, hits give low values 0.961 | S. cerevisiae deletion strains, locus YLR357W, strain rsc2, hits give low values 0.951 | S. cerevisiae deletion strains, locus YLR370C, strain arc18, hits give low values 0.974 | S. cerevisiae deletion strains, locus YLR371W, strain rom2, hits give low values 1.01 | S. cerevisiae deletion strains, locus YLR384C, strain iki3, hits give low values 0.983 | S. cerevisiae deletion strains, locus YLR418C, strain cdc73, hits give low values 1.03 | S. cerevisiae deletion strains, locus YML016C, strain PPZ1, hits give low values 1 | S. cerevisiae deletion strains, locus YML032C, strain rad52, hits give low values 1.02 | S. cerevisiae deletion strains, locus YML120C, strain ndi1, hits give low values 0.993 | S. cerevisiae deletion strains, locus YML124C, strain tub3, hits give low values 1.01 | S. cerevisiae deletion strains, locus YMR058W, strain fet3, hits give low values 0.991 | S. cerevisiae deletion strains, locus YMR078C, strain ctf18, hits give low values 1.03 | S. cerevisiae deletion strains, locus YMR125W, strain sto1, hits give low values 0.983 | S. cerevisiae deletion strains, locus YMR129W, hits give low values 0.991 | S. cerevisiae deletion strains, locus YMR205C, strain PFK2, hits give low values 0.984 | S. cerevisiae deletion strains, locus YMR223W, strain ubp8, hits give low values 0.992 | S. cerevisiae deletion strains, locus YMR231W, strain pep5, hits give low values 0.986 | S. cerevisiae deletion strains, locus YMR263W, strain SAP30, hits give low values 1 | S. cerevisiae deletion strains, locus YMR307W, strain GAS1, hits give low values 1 | S. cerevisiae deletion strains, locus YNL067W, strain RPL9B, hits give low values 1.01 | S. cerevisiae deletion strains, locus YNL071W, strain lat1, hits give low values 0.999 | S. cerevisiae deletion strains, locus YNL128W, strain TEP1, hits give low values 1.01 | S. cerevisiae deletion strains, locus YNL153C, strain GIM3, hits give low values 1.01 | S. cerevisiae deletion strains, locus YNL183C, strain NPR1, hits give low values 0.97 | S. cerevisiae deletion strains, locus YNL209W, strain ssb2, hits give low values 1.01 | S. cerevisiae deletion strains, locus YNL233W, strain BNI4, hits give low values 0.999 | S. cerevisiae deletion strains, locus YNL248C, strain rpa49, hits give low values 0.989 | S. cerevisiae deletion strains, locus YNL250W, strain rad50, hits give low values 1.01 | S. cerevisiae deletion strains, locus YNL271C, strain bni1, hits give low values 1.01 | S. cerevisiae deletion strains, locus YNL298W, strain CLA4, hits give low values 1.01 | S. cerevisiae deletion strains, locus YNL307C, strain MCK1, hits give low values 1.01 | S. cerevisiae deletion strains, locus YNL322C, strain KRE1 (second series), hits give low values 0.99 | S. cerevisiae deletion strains, locus YNL322C, strain KRE1, hits give low values 0.997 | S. cerevisiae deletion strains, locus YNR049C, strain mso1, hits give low values 0.984 | S. cerevisiae deletion strains, locus YNR052C, strain pop2, hits give low values 1.02 | S. cerevisiae deletion strains, locus YOL006C, strain TOP1, hits give low values 1.05 | S. cerevisiae deletion strains, locus YOL012C, strain htz1 0.687 | S. cerevisiae deletion strains, locus YOL147C, strain pex11, hits give low values 1 | S. cerevisiae deletion strains, locus YOR001W, strain rrp6, hits give low values 0.98 | S. cerevisiae deletion strains, locus YOR061W, strain CKA2, hits give low values 1 | S. cerevisiae deletion strains, locus YOR069W, strain VPS5, hits give low values 0.995 | S. cerevisiae deletion strains, locus YOR070C, strain gyp1, hits give low values 1 | S. cerevisiae deletion strains, locus YOR080W, strain dia2, hits give low values 0.982 | S. cerevisiae deletion strains, locus YOR083W, strain WHI5, hits give low values 0.953 | S. cerevisiae deletion strains, locus YOR106W, strain vam3, hits give low values 0.971 | S. cerevisiae deletion strains, locus YOR136W, strain idh2, hits give low values 1.02 | S. cerevisiae deletion strains, locus YOR144C, strain elg1, hits give low values 1.01 | S. cerevisiae deletion strains, locus YOR184W, strain ser1, hits give low values 1.04 | S. cerevisiae deletion strains, locus YOR231W, strain MKK1, hits give low values 0.976 | S. cerevisiae deletion strains, locus YOR265W, strain rbl2, hits give low values 0.992 | S. cerevisiae deletion strains, locus YOR270C, strain vph1, hits give low values 1 | S. cerevisiae deletion strains, locus YOR290C, strain snf2, hits give low values 1.01 | S. cerevisiae deletion strains, locus YOR316C, strain cot1, hits give low values 1.01 | S. cerevisiae deletion strains, locus YPL051W, strain arl3, hits give low values 0.984 | S. cerevisiae deletion strains, locus YPL055C, strain LGE1, hits give low values 0.976 | S. cerevisiae deletion strains, locus YPL078C, strain atp4, hits give low values 0.953 | S. cerevisiae deletion strains, locus YPL106C, strain sse1, hits give low values 1.01 | S. cerevisiae deletion strains, locus YPL240C, strain hsp82, hits give low values 0.977 | S. cerevisiae deletion strains, locus YPL241C, strain CIN2, hits give low values 0.991 | S. cerevisiae deletion strains, locus YPL256C, strain CLN2, hits give low values 1.04 | S. cerevisiae deletion strains, locus YPR119W, strain clb2, hits give low values 1.01 | S. cerevisiae deletion strains, locus YPR141C, strain kar3, hits give low values 1 | S. cerevisiae deletion strains, locus YPR163C, strain tif3, hits give low values 1.01 | S. cerevisiae deletion strains, locus YPR167C, strain met16, hits give low values 1.01 | S. cerevisiae deletion strains, strain wtn01, hits give low values 1.01 | S. cerevisiae strains, strain wild type, hits give low values 0.99

Source: PubChem BioAssay AID1159580 (chemical genetic matrix, 2015)
